p53null 32C tox: qHTS Screen for Compounds that Selectively Target Cancer Cells with p53 Mutations: Cytotoxicity of p53 Null Cells at the Permissive Temperature. H1299-neo p53 null cells, ATP luminescence, 24 h, 32C. Potency, µM (titrated, usually from 46.1 µM), actives largely listed as cytotoxic. 55,000 tested, 0.62% active; note: nearly all actives have a fitted effect of over 55% in size
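H1299-neo (p53-null) cells, 600/well, were pre-incubated overnight at 37C, then exposed to compounds at up to 46 uM for 24 hr at 32C. Viability was measured as ATP content by luminescence, and AC50 values came from Hill fits.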
p53null 39C tox: qHTS Screen for Compounds that Selectively Target Cancer Cells with p53 Mutations: Cytotoxicity of p53 Null Cells at the Nonpermissive Temperature; H1299 p53-null (neo) cells, 39C, ATPlite viability, 24 h; Potency, µM (doses to about 46.1 µM), hits mostly cytotoxic; 55,000 tested, 0.97% active; AID 904, 2007; note: nearly all actives have a fitted effect of over 50% in size
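Temperature-shift cytotoxicity format: compound titrations on p53-null or A138V-expressing H1299 cells held 24 hr at 39C, cell ATP then measured, AC50 from Hill model.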
PMP22 txn prim: Cell-based coincidence reporter assay to measure PMP22 gene transcription in S16 Pmp22-F2sN cells - Primary screen. 43,000 tested, 2% active. S16 Pmp22-F2sN Schwann cells, FLuc/NLuc coincidence luminescence, 24 h. Potency, µM (series often up to 57.5 µM), hits mostly inhibitors; active = clear falling dose curves in both reporters; inconclusive = both reporters move, but less clearly or upward; inactive = either reporter flat; the % is the NLuc reporter signal
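Schwann cells carrying the coincidence reporter were exposed to library compounds for 24 h at 37C, then lysed and read for FLuc and, after quenching, NLuc luminescence on a CCD imager.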
mTORC1 inh: Acumen qHTS Assay for Inhibitors of the mTORC1 Signaling Pathway in MEF (Tsc2-/-, p53-/-) Cells: Sytravon; Tsc2-/- p53-/- MEF, phospho-rpS6 immunofluorescence/PI, 24 h; Potency, µM (titrated, usually from 38.3 µM), actives largely listed as inhibitors; 44,000 tested, 0.78% active; AID 493208, 2011; note: nearly all actives have a fitted effect of over 50% in size
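Tsc2-/-, p53-/- mouse embryonic fibroblasts (empty-vector line) exposed to compound 24 hrs at 37 C, fixed, immunostained for phospho-rpS6 and counterstained with propidium iodide. Acumen laser scanning gives % positive cells from Alexa 488/PI ratio, thresholded using 7.5 nM rapamycin; PI count gives viability.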
S16 viability: Cell viability qHTS assay in S16 Pmp22-F2sN cells | AID 1508642, 2021 | 43,000 tested, 0.48% active | Potency, µM (series often up to 57.5 µM), actives largely listed as cytotoxic | S16 Pmp22-F2sN Schwann cells viability, CellTiter-Glo, 24 h; note: nearly all actives have a fitted effect of over 65% in size
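Viability was measured by CellTiter-Glo luminescence (15 min, room temperature). This followed 24 h at 37 °C of compound exposure (23 nL pin transfer) in S16 Pmp22-F2sN Schwann cells, 500-1,000 per well.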
Hits are given with their value; [ ] = another dose, or the depositor's remark. Only some compounds are listed: those with a hit (about 3.2% of all), similar ones and a draw of the others. Unless noted, calls come from the whole dose curve; as a rule, active = well fitted curve in the direction sought with a large enough effect; inconclusive = small, poorly fitted or top-dose-only effect, or another doubt; inactive = no such curve, though single readings can be large; an effect the other way counts as inactive or inconclusive.

Results for COc1ccc(N2CCN(c3csc4ccccc4c3=O)CC2)cc1 ?
p53null 32C tox: inactive; p53null 39C tox: inconclusive; PMP22 txn prim: inactive; mTORC1 inh: inactive; S16 viability: inactive

How did O=C(Nc1ccc2nc(SCC(=O)N3CCc4ccccc43)sc2c1)c1ccc(F)cc1 do in these assays?
p53null 32C tox: inactive; p53null 39C tox: inconclusive; PMP22 txn prim: inconclusive; mTORC1 inh: inconclusive; S16 viability: inactive

How did CCOC(=O)Nc1ccc([N+](=O)[O-])cc1C do in these assays?
p53null 39C tox: inactive[1.84 µM]

How did O=C(NCCc1ccccc1)c1ccc(Nc2nc3ccccc3n3nnnc23)cc1 do in these assays?
p53null 32C tox: inconclusive; p53null 39C tox: inconclusive; PMP22 txn prim: inconclusive; mTORC1 inh: inactive; S16 viability: 28µM

Results for O=C(/C=C/Nc1ccc(F)cc1F)c1cccs1 ?
p53null 32C tox: 10µM

How did CCOC(=O)c1sc(NC(=O)/C=C/c2ccc(OCC)cc2)c(C(=O)OCC)c1C do in these assays?
p53null 32C tox: inactive; p53null 39C tox: inactive; PMP22 txn prim: inactive; mTORC1 inh: inactive; S16 viability: inactive

Results for COc1ccc(N(Cc2cccs2)C(=O)c2ccco2)cc1 ?
p53null 32C tox: inactive; p53null 39C tox: inactive; PMP22 txn prim: inactive; mTORC1 inh: inactive; S16 viability: inactive

What do the screens show for `CCn1c(=O)cc(OCC(=O)N2CCN(c3ccc(C)cc3)C(C)C2)c2ccccc21` (configuration not stated)?
p53null 32C tox: inactive; p53null 39C tox: 25.1µM; PMP22 txn prim: inconclusive; mTORC1 inh: inactive; S16 viability: inactive

Results for Cc1c(C(=O)OC2CCCCCC2)[nH]c2c1C(=O)CC(c1ccccc1Cl)C2 (configuration not stated) ?
p53null 32C tox: inactive; p53null 39C tox: inactive; PMP22 txn prim: inconclusive; mTORC1 inh: inactive; S16 viability: inactive

What do the screens show for `COc1ccc(-c2nnc(SCc3cc(=O)c4cc(C)cc(C)c4[nH]3)n2C)cc1`?
p53null 32C tox: inactive; p53null 39C tox: inactive; PMP22 txn prim: 14.1µM; mTORC1 inh: inconclusive; S16 viability: inconclusive

What do the screens show for `CCOc1ccccc1NC(=O)Cn1c(=O)n(CC(=O)NCc2ccccc2Cl)c(=O)c2sccc21`?
p53null 32C tox: inactive; p53null 39C tox: inconclusive; PMP22 txn prim: inconclusive; mTORC1 inh: inactive; S16 viability: 28µM

What do the screens show for `CCn1c(=N)n(CCOc2ccc(Br)cc2)c2ccccc21`?
p53null 32C tox: inactive; p53null 39C tox: inactive; PMP22 txn prim: inconclusive; mTORC1 inh: 13.1µM; S16 viability: inconclusive

How did CCCN1CCN(c2ncnc3sc(C(=O)Nc4ccc(OC(F)(F)F)cc4)c(C)c23)CC1 do in these assays?
p53null 32C tox: inactive; p53null 39C tox: inactive; PMP22 txn prim: inconclusive; mTORC1 inh: 16µM; S16 viability: inconclusive

Results for CCOC(=O)c1c(C)oc2nc(C)nc(NCc3ccccc3Cl)c12 ?
p53null 32C tox: inactive; p53null 39C tox: inactive; PMP22 txn prim: inactive; mTORC1 inh: inactive; S16 viability: inactive

What do the screens show for `CCCCN1C(=O)C(CC(=O)NCC)SC1=Nc1ccccc1` (configuration not stated)?
p53null 32C tox: inactive; p53null 39C tox: inactive

What do the screens show for `O=C(Cn1c(SCc2ccccc2F)nc2cccnc21)Nc1ccc(F)c(Cl)c1`?
p53null 32C tox: inactive; p53null 39C tox: inconclusive; PMP22 txn prim: inconclusive; mTORC1 inh: inactive; S16 viability: inactive

What do the screens show for `CCOC(=O)C1CCN(C(=O)CCS(=O)(=O)c2cc3c(cc2Cl)NC(=O)CO3)CC1`?
p53null 32C tox: inactive; p53null 39C tox: inactive; PMP22 txn prim: inactive; mTORC1 inh: inactive; S16 viability: inactive

How did O=S(=O)(c1ccc(Br)cc1)c1nnn2c1nc(Nc1cccc(C(F)(F)F)c1)c1sccc12 do in these assays?
p53null 32C tox: inactive; p53null 39C tox: inactive; PMP22 txn prim: inconclusive; mTORC1 inh: inactive; S16 viability: inactive

How did COc1ccc(-c2cc(C(F)(F)F)nc(SCCC(=O)Nc3cc(C)ccc3O)n2)cc1 do in these assays?
p53null 32C tox: inactive; p53null 39C tox: 11µM; PMP22 txn prim: inconclusive; mTORC1 inh: inactive; S16 viability: inactive

Results for COCc1nc2ccccc2n1Cc1cccc(C)c1 ?
p53null 32C tox: inactive; p53null 39C tox: inactive; PMP22 txn prim: inactive; mTORC1 inh: inactive; S16 viability: inactive

Results for Cc1cc(S(=O)(=O)NCC(c2ccco2)S(=O)(=O)c2ccccc2)ccc1F (configuration not stated) ?
p53null 32C tox: inactive; p53null 39C tox: inactive; PMP22 txn prim: inactive; mTORC1 inh: inactive; S16 viability: inconclusive

Results for Fc1ccc(N2CCN(c3ncnc4c3nc3n4CCCC3)CC2)cc1 ?
p53null 32C tox: inconclusive; p53null 39C tox: inactive; PMP22 txn prim: 4.5µM; mTORC1 inh: inactive; S16 viability: inconclusive

What do the screens show for `Cc1ccc2nc(/C(C#N)=C\c3ccc(N4CCOCC4)o3)[nH]c2c1`?
p53null 32C tox: inactive; p53null 39C tox: inactive

How did CCn1c(C(=O)NCc2ccc(OC)cc2)cc2sc(Cl)cc21 do in these assays?
p53null 32C tox: inconclusive; p53null 39C tox: inactive; PMP22 txn prim: inactive; mTORC1 inh: inactive; S16 viability: inactive

How did CN(C)c1ccc(C(=O)Nc2sc(Nc3ccccc3)nc2C(N)=O)cc1 do in these assays?
p53null 32C tox: inconclusive; p53null 39C tox: inconclusive; PMP22 txn prim: inactive; mTORC1 inh: 4.6µM; S16 viability: inactive

What do the screens show for `CCN(C(=O)C1CCN(S(=O)(=O)c2cc(Br)cc3c2N(C(C)=O)CC3)CC1)c1cccc(C)c1`?
p53null 32C tox: inactive; p53null 39C tox: inactive; PMP22 txn prim: 8.9µM; mTORC1 inh: inactive; S16 viability: inconclusive

How did CCOc1ccc(S(=O)(=O)N2CCN(c3c(C)cccc3C)CC2)c2ccccc12 do in these assays?
p53null 32C tox: inactive; p53null 39C tox: inactive; PMP22 txn prim: inconclusive; mTORC1 inh: inactive; S16 viability: inactive
